In PubChem BioAssay (NCATS):
“And” between values parts separate entries of the source, which are not always exact repeats. Equal values may be shown once. Inconclusive results are not listed. Where a call stands in place of a potency, no number is given. The source made the active and inactive calls. Unless noted, calls follow the shape of the dose curve; as a rule, active = well fitted curve in the direction sought with a large enough effect; inconclusive = small, poorly fitted or top-dose-only effect, or another doubt; inactive = no such curve, though single readings can be large; an effect the other way counts as inactive or inconclusive.

How the values were obtained:
[1] = system: Zika virus NS2B-NS3 protease; experiment: Primary screen GU AMC qHTS for Zika virus inhibitors (AID 1347154); also: nearly all actives have a fitted effect of over 70% in size
Procedure, shortened: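 Unlinked Zika NS2B hydrophilic domain/NS3 protease domain noncovalent complex (25 nM final) in 10 mM Tris-HCl pH 8.0, 0.01% Tween 20, with AMC peptide substrate. Fluorescence (ex 340, em 450 nm) change over 15 min, room temperature; percent inhibition fitted to 4-parameter Hill equation.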

[2] = biological target: Cytochrome P450 1A2 (Homo sapiens) (UniProt P05177); experiment: p450-cyp1a2 (AID 410; calls by dose curve; also: potency is read from the fitted curve at half-maximal effect)
Sequence of Cytochrome P450 1A2 (Homo sapiens) (P05177 whole entry, looked up): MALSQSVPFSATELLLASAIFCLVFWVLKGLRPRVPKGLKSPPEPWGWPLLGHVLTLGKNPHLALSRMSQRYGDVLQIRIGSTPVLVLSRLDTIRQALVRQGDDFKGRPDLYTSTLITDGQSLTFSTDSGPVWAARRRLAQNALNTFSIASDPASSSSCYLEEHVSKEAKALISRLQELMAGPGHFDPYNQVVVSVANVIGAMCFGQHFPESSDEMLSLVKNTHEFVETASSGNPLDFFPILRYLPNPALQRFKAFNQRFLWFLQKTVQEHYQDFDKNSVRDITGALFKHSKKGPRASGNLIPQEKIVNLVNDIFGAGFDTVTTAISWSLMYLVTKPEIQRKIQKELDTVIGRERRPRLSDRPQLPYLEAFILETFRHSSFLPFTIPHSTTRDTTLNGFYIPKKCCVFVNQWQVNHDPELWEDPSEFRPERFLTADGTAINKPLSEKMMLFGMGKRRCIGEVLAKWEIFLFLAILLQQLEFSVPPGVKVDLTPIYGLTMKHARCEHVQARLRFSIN
Procedure, shortened: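 20nM CYP1A2, 100uM Luciferin-ME (=Km), 100mM KPO4; cpd 10 min RT; +NADPH regen, 60 min RT; stop/detect 20 min; luminescence. Normalized to furafylline 57 uM = full inhibition.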

[3] = biological target: Mitogen-activated protein kinase 10 (Mus musculus) (UniProt Q61831); experiment: JNK3 AlphaScreen Assay (AID 530; active = well fitted curve in either direction with a large enough effect, not every such curve was filed as active;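 also: kinase came from lysate of stimulated human HepG2 cells; signal reports phosphorylation of biotinylated GST-cJun 1-79 at Ser73 with 10 µM ATP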)
Procedure, shortened: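 Biotinylated GST-cJun(1-79) served as substrate for JNK3 in HepG2 lysates stimulated with IL-1beta and TNF-alpha. ATP was 10 uM final, pH 7.6. Ser73 phosphorylation was quantified by AlphaScreen (680 nm excitation).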

[4] = biological target: 3',5'-cyclic-AMP phosphodiesterase 4B (Homo sapiens) (UniProt Q07343); experiment: qHTS Assay for Inhibitors of PDE-IV (AID 607; active = well fitted activation curve with a large enough effect in the main read-out, with a control signal flat, not every such curve was filed as active)
Sequence of 3',5'-cyclic-AMP phosphodiesterase 4B (Homo sapiens) (Q07343 whole entry, looked up): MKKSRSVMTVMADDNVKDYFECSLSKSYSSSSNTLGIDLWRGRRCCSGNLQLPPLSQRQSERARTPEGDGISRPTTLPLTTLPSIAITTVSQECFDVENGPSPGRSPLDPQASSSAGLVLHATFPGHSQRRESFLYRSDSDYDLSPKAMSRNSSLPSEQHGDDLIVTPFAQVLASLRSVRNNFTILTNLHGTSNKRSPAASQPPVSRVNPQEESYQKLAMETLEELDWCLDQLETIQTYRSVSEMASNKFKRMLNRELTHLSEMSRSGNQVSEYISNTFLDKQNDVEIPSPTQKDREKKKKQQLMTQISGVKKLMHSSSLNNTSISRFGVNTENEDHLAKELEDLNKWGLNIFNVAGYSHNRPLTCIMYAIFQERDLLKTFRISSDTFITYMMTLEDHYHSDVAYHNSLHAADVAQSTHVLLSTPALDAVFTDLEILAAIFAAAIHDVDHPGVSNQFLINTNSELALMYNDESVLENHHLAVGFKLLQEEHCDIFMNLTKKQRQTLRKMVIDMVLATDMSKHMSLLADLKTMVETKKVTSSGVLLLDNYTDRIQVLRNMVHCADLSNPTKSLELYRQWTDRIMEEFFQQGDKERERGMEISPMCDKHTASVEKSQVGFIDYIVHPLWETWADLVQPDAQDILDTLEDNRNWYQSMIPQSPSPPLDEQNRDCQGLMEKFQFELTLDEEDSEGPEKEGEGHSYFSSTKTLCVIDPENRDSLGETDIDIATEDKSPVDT
Procedure, shortened: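 Cell-based read-out of cAMP via a modified cyclic nucleotide-gated channel and membrane potential dye (535/590 nm) in HEK293 cells expressing PDE4 endogenously. Compounds tested up to 22.9 uM final; 100 uM RO 20-1724 reference.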

[5] = qHTS Assay for Lipid Storage Modulators (AID 1519; calls by dose curve); settings: Drosophila S3 cells, BODIPY lipid droplet/cell ratio, laser cytometry, cells loaded with oleic acid; for activity change, negative = inhibition: at 57.5 µM (top of the series)
Procedure, shortened: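 Cells seeded at 5,000 per well were treated with compounds over a concentration series and loaded with oleic acid (400 uM, as added). Lipid droplet fluorescence (488 nm excitation, 500-530 nm channel) was read by laser-scanning cytometry and normalized to 20 uM Triacsin C.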

[6] = biological target: Ubiquitin carboxyl-terminal hydrolase 1 (Homo sapiens) (UniProt O94782); experiment: Inhibitors of USP1/UAF1: Pilot qHTS (AID 504865);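 also: rhodamine fluorescence freed from ubiquitin-rhodamine substrate followed over time; top concentration of the series differs between compounds; nearly all actives have a fitted effect of over 35% in size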
Sequence of Ubiquitin carboxyl-terminal hydrolase 1 (Homo sapiens) (O94782 whole entry, looked up): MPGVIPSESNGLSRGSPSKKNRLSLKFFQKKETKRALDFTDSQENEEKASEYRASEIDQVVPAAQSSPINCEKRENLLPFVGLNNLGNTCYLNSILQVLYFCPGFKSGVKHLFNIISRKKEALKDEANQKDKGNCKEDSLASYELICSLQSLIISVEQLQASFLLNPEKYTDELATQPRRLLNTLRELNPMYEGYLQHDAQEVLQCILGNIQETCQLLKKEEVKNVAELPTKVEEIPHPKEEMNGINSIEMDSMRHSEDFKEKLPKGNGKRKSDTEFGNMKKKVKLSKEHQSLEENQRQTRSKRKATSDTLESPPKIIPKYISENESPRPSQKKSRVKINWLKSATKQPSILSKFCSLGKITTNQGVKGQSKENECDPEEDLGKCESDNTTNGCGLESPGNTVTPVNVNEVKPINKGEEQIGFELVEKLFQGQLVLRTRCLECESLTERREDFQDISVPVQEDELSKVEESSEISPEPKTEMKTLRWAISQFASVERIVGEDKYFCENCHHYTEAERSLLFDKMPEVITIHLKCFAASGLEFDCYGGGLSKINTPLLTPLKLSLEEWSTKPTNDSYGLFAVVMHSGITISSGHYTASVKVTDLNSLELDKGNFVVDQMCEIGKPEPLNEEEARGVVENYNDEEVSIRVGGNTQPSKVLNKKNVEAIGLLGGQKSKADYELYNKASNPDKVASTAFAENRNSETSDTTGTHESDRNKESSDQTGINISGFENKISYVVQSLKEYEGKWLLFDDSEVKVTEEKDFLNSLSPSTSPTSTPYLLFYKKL
Procedure, shortened: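 Kinetic fluorescence assay: 1nM USP1/UAF1, 15 min compound preincubation, then 150nM Ub-Rho; 480/540 nm.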

[7] = biological target: DNA dC->dU-editing enzyme APOBEC-3G (Homo sapiens) (UniProt Q9HC16); experiment: qHTS for inhibitors of Vif-A3G interactions: Validation (AID 588379)
Sequence of DNA dC->dU-editing enzyme APOBEC-3G (Homo sapiens) (Q9HC16 whole entry, looked up): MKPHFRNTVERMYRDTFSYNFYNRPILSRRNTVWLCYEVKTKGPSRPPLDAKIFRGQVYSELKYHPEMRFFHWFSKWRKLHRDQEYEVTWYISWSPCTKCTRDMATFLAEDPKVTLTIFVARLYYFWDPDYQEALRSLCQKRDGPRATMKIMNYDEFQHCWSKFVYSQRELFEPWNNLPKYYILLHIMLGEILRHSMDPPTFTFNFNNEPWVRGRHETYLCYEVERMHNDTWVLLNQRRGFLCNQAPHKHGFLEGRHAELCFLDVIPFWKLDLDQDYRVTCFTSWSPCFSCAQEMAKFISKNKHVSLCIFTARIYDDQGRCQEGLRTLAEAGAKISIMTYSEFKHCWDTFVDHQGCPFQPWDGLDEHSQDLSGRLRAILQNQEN
Procedure, shortened: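 Yellow fluorescence (Ex 488, Em 500-530) of Vif-coexpressing HeLa A3G-eYFP cells, scanned by Acumen cytometer, reports blocked A3G degradation. Cells plated at 700/well overnight at 37 deg C before compound addition, then a further overnight compound incubation at 37 deg C.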

[8] = Counterscreen qHTS for small molecule stabilizers of the endoplasmic reticulum resident proteome: GLuc-NoTag assay (AID 1508627); also: potency is read from the fitted curve at half-maximal effect
Procedure, shortened: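 Secreted GLuc lacking the SERCaMP modification is measured in SH-SY5Y cells exposed to compound for 19 h and then to thapsigargin (100 nM, 4 h) to deplete ER calcium; hits retested at 11 concentrations, up to 76.6 uM.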

[9] = Confirmatory qHTS for small molecule stabilizers of the endoplasmic reticulum resident proteome: Secreted ER Calcium Modulated Protein (SERCaMP) assay (AID 1508628); also: nearly all actives have a fitted effect of over 40% in size; also: potency is read from the fitted curve at half-maximal effect
Procedure, shortened: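 GLuc-SERCaMP-expressing SH-SY5Y cells, pretreated 16 h with compound, are challenged with thapsigargin to empty ER calcium stores; after 4 h, coelenterazine is added directly to the medium and luminescence is imaged.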

[10] = Cell Viability qHTS for small molecule stabilizers of the endoplasmic reticulum resident proteome (AID 1508629); settings: cell viability counter-screen, 100 nM thapsigargin for final 4 h;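 also: compound exposure about 46 h in total before the viability read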; also: potency is read from the fitted curve at half-maximal effect;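 as to max response: human SH-SY5Y neuroblastoma cells carrying the GLuc-SERCaMP reporter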
[11] = Primary qHTS for small molecule stabilizers of the endoplasmic reticulum resident proteome: Secreted ER Calcium Modulated Protein (SERCaMP) assay (AID 1508630)
Procedure, shortened: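 The SH-SY5Y reporter protocol was run at 3 concentrations up to 38.3 uM (primary) or 11 concentrations (follow-up): 16 h compound, 100 nM thapsigargin for 4 h, then extracellular luciferase luminescence.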

[12] = biological target: Glucocorticoid receptor (Homo sapiens) (UniProt P04150); experiment: GR-GFP Redistribution (AID 450;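 active = compounds whose dose series gives a full or clear partial fitted curve of increased nuclear translocation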; also: potency is read from the fitted curve at half-maximal effect); settings: U2OS GR-GFP nuclear translocation, laser cytometry, 2 h
Sequence of Glucocorticoid receptor (Homo sapiens) (P04150 whole entry, looked up, the tested form may be a part): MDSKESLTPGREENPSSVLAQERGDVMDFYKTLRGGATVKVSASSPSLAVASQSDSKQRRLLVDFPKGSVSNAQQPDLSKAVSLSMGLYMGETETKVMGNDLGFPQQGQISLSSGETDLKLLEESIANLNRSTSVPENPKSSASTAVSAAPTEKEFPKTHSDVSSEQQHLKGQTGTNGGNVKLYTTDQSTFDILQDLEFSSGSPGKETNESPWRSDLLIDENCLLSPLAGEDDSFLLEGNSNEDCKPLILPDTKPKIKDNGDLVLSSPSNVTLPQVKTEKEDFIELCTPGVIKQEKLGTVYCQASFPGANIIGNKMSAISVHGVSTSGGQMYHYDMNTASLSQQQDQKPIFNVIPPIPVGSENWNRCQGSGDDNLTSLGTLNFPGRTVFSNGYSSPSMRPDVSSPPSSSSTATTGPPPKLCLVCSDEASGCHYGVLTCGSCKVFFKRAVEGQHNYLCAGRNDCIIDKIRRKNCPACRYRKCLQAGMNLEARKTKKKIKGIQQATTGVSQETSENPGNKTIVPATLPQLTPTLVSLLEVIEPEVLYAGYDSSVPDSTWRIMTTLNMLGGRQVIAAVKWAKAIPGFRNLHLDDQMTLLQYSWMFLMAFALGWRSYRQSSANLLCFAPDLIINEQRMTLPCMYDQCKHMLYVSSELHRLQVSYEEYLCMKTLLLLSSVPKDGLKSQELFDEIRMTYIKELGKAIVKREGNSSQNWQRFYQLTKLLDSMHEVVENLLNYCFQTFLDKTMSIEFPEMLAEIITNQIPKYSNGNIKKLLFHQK

[13] = biological target: Glucocorticoid receptor (Homo sapiens) (UniProt P04150); experiment: GR-EFC Redistribution (AID 451; calls by dose curve; also: potency is read from the fitted curve at half-maximal effect); settings: CHO-K1 GR-EFC translocation, beta-gal luminescence, 2 h
Procedure, shortened: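 CHO-K1 cells stably expressing nuclear-localized β-gal enzyme acceptor and GR fused C-terminally to the enzyme donor fragment; ligand-driven nuclear translocation restores β-gal by complementation. Compounds titrated up to 46 uM final, 2 h at 37 °C; luminescence read.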

[14] = biological target: Voltage-gated inwardly rectifying potassium channel KCNH2 (Homo sapiens) (UniProt Q12809); experiment: qHTS Assay for Small Molecule Inhibitors of the Human hERG Channel Activity (AID 588834);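 also: U2OS cells transduced with hERG by BacMam; top concentration of the series differs between compounds; lower thallium flux fluorescence means stronger hERG block; nearly all actives have a fitted effect of over 50% in size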
Sequence of Voltage-gated inwardly rectifying potassium channel KCNH2 (Homo sapiens) (Q12809 whole entry, looked up): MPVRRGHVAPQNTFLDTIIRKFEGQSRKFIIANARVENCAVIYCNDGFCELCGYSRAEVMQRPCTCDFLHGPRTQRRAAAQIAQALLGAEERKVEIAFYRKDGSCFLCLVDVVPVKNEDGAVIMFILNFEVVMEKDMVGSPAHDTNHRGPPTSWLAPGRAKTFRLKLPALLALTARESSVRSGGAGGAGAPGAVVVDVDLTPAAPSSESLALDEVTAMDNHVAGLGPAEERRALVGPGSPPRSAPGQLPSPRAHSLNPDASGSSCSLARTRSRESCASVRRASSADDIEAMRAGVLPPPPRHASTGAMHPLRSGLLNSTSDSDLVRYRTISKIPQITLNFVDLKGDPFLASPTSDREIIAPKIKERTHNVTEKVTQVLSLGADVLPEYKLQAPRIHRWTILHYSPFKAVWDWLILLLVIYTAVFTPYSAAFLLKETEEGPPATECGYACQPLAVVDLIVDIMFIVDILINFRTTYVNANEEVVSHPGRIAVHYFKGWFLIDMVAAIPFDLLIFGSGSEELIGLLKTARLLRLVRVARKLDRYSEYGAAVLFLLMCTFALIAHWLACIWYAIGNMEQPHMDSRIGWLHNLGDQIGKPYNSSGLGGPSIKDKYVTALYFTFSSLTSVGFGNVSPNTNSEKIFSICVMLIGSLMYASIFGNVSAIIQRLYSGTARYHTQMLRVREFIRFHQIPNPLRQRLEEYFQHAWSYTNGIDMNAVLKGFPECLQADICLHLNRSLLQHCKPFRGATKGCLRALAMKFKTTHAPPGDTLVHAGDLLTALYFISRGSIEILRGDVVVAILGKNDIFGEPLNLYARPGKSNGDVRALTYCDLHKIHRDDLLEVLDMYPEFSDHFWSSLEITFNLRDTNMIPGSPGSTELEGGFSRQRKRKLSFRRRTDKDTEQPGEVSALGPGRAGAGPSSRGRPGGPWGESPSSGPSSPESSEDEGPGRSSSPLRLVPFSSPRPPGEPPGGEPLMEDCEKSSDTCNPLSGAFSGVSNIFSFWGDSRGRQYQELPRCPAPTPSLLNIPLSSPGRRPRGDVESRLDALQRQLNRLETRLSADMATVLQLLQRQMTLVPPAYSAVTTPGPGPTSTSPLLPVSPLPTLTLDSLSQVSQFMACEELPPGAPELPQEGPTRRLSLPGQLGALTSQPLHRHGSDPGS
Procedure, shortened: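 Cells were infected with hERG-BacMam virus for 4 hrs at room temperature, grown overnight, then seeded at 2000/well. After dye loading and roughly 10 min compound treatment, thallium influx was triggered and fluorescence recorded.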

[15] = measured here: cell count channel max response
[16] = measured here: lipid channel max response

## NCCc1ccccn1
[1]
  Potency: inactive

## c1ccc2sc(C3(NCC4CC4)CCCCC3)cc2c1
[1]
  Potency: inactive

## CCN(CC)CCO[C@H]1CC[C@@]2(C)C(=CC[C@@H]3[C@H]2CC[C@]2(C)C(=O)CC[C@H]32)C1
[2]
  Potency: inactive
[3]
  outcome: inactive
[4]
  Potency: inactive
[5]
  activity change, negative = inhibition: -3.37% (inactive)
[5]; [15]
  max response: 16%
[5]; [16]
  max response: 11.9%
[6]
  Potency: inactive
[7]
  Potency: inactive
[1]
  Potency: inactive
[8]
  Potency: 25.1 µM (active)
[9]
  Potency: 31.6 µM (active)
[10]
  Potency: 12.6 µM (active)

## CCCCCCCCCCCCCCCCOC[C@@H](O)COP(=O)([O-])OCC[N+](C)(C)C
[1]
  activity change, negative = inhibition: 3.47% [at 6.83 µM] (inactive)

## C=C1[C@@H](C)[C@H]2[C@H](Cc3ccccc3)NC(=O)[C@]23OC(=O)/C=C/[C@H](O)CCC[C@@H](C)C/C=C/[C@H]3[C@@H]1O
[1]
  Potency: inactive
[11]
  Potency: inactive

## NCC(CS(=O)(=O)O)c1ccc(Cl)cc1 (stereo not drawn)
[1]
  Potency: inactive

## C(=C\c1ccccc1)/CN1CCN(CCOC(c2ccccc2)c2ccccc2)CC1
[1]
  Potency: inactive

## OC12C3C4CC5C6C4C1C6C(C53)N2CCc1cccc(F)c1 (stereo not drawn)
[1]
  Potency: inactive
[8]
  Potency: inactive

## C=C(C)C1CCC(C)=CC1c1c(OC)cc(C)cc1OC (stereo not drawn)
[1]
  Potency: inactive

## CCCC[C@H]1C(=O)O[C@H](C)[C@H](NC(=O)c2cccc(NC=O)c2OC)C(=O)O[C@@H](C)[C@@H]1OC(=O)CC(C)C
[1]
  Potency: inactive

## CP(=O)(O)CCCN
[2]
  Potency: inactive
[12]
  Potency: > 46 µM (inactive)
[13]
  Potency: > 46 µM (inactive)
[3]
  outcome: inactive
[4]
  Potency: inactive
[5]
  activity change, negative = inhibition: -0.195% (inactive)
[5]; [15]
  max response: 3.46%
[5]; [16]
  max response: 4.47%
[7]
  Potency: inactive
[14]
  Potency: inactive
[1]
  Potency: inactive
[11]
  Potency: inactive

## C[C@@H]1O[C@H](C[N+](C)(C)C)C[C@@H]1O
[1]
  Potency: inactive

## COc1cc(CCN)ccc1O
[2]
  Potency: inactive
[12]
  Potency: > 46 µM (inactive)
[13]
  Potency: > 46 µM (inactive)
[3]
  outcome: inactive
[4]
  Potency: inactive
[14]
  Potency: inactive
[1]
  Potency: inactive
[11]
  Potency: inactive

## CCC(Sc1ccccc1)C(=O)OC1CC2CCC(C1)N2C (stereo not drawn)
[1]
  Potency: inactive
[8]
  Potency: inactive
[9]
  Potency: 5.62 µM (active)

## N[C@@H](Cn1cc(I)c(=O)[nH]c1=O)C(=O)O
[12]
  Potency: > 46 µM (inactive)
[13]
  Potency: > 46 µM (inactive)
[5]
  activity change, negative = inhibition: 1.49% (inactive) and 0.139% (inactive)
[5]; [15]
  max response: 1.2% and -23.8%
[5]; [16]
  max response: 4.16% and -23.5%
[6]
  Potency: inactive
[7]
  Potency: inactive
[14]
  Potency: inactive
[1]
  Potency: inactive
[11]
  Potency: inactive

## COc1ccc(CCN)cc1O
[12]
  Potency: > 46 µM (inactive)
[13]
  Potency: > 46 µM (inactive)
[4]
  Potency: inactive
[14]
  Potency: inactive
[1]
  Potency: inactive
[11]
  Potency: inactive

## CCCCC/C=C\C/C=C\C/C=C\C/C=C\CCCCCC(=O)NCCO
[1]
  activity change, negative = inhibition: 3.5% [at 6.83 µM] (inactive)

## CCCCC/C=C\C/C=C\C/C=C\CCCCCCC(=O)NCCO
[1]
  activity change, negative = inhibition: 14.4% [at 6.83 µM] (inactive)

## CN1CCN(c2ccc3ccccc3n2)CC1
[2]
  Potency: 10 µM (active) and 3.16 µM (active)
[12]
  Potency: > 46 µM (inactive)
[13]
  Potency: > 46 µM (inactive)
[3]
  outcome: inactive
[4]
  Potency: inactive
[5]
  activity change, negative = inhibition: -1.18% (inactive) and 2.43% (inactive)
[5]; [15]
  max response: 12.9% and -15.1%
[5]; [16]
  max response: 12.4% and -14.2%
[7]
  Potency: inactive
[1]
  Potency: inactive
[9]
  Potency: inactive

## CN1CC[C@@H]2CN3CCc4cccc(c43)[C@@H]2C1
[1]
  Potency: inactive
[8]
  Potency: inactive

## NC(=O)[C@H](Cc1ccccc1)NC(=O)[C@H](Cc1c[nH]c2ccccc12)NC(=O)[C@@H]1CCCN1C(=O)[C@@H](N)Cc1ccc(O)cc1
[1]
  activity change, negative = inhibition: 11.2% [at 6.83 µM] (inactive)

## C[C@@H](C(=O)OC1C[C@H]2CC[C@@H](C1)N2C)c1ccc(Br)cc1 (stereo partly drawn)
[2]
  Potency: 39.8 µM (active)
[12]
  Potency: > 46 µM (inactive)
[13]
  Potency: > 46 µM (inactive)
[3]
  outcome: inactive
[5]
  activity change, negative = inhibition: 2.43% (inactive)
[5]; [15]
  max response: 12.6%
[5]; [16]
  max response: 16.9%
[6]
  Potency: inactive
[7]
  Potency: inactive
[1]
  Potency: inactive
[8]
  Potency: inactive
[9]
  Potency: 31.6 µM (active)
[10]
  max response: -11% (inactive)

## CC(O)C(C)OC(=O)[C@@H]1C[C@@H]2c3cccc4c3c(cn4C(C)C)C[C@H]2N(C)C1 (stereo partly drawn)
[5]
  activity change, negative = inhibition: 2.46% (inactive)
[5]; [15]
  max response: -4.58%
[5]; [16]
  max response: -0.261%
[14]
  Potency: inactive
[1]
  Potency: inactive
[11]
  Potency: inactive
